Laboratory results published in the supplement of paper PMC12350171.
Counter-ions that a name gives are not always drawn. A number with no mark means an inactive call.

Columns and labels:
Conditions in all cases: 20 µM
[1] = test system: Salmonella enterica typhimurium; assay: growth AUC normalised to DMSO control (fraction of control); higher = less growth inhibition, active = hit call of the paper
Summary of the method: (§1)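 Hemin and NAD were added to the medium for Haemophilus parainfluenzae. All pathogens, after two anaerobic passages, were inoculated at a starting OD578 of 0.01 into pre-reduced mGAM plates with 20 μM compound and 1% DMSO under breathable seals, and OD578 was read hourly for 24 h in three biological replicates. AUC of each growth curve was obtained with the trapezoidal rule up to the exponential-to-stationary transition and normalised to DMSO controls from the same plate.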

Shigella flexneri = assay: as above
Summary of the method: as §1

Vibrio cholerae = assay: as above
Summary of the method: as §1

[2] = test system: Yersinia pseudotuberculosis; assay: as above
Summary of the method: as §1

P. vulgatus RND KO = assay: growth AUC normalised to DMSO control (median) (fraction of control); higher = less growth inhibition, active = hit call of the paper
Summary of the method: (§2)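 In 96-well plates of mGAM seeded at OD578 0.01, strains that had been passaged twice overnight without oxygen were exposed to approved-drug library compounds at 20 μM with 1% DMSO. Hourly OD578 readings were taken for 24 h in an anaerobic incubator. The trapezoidal-rule area under the curve, with curves truncated at entry into stationary phase, was expressed relative to same-plate vehicle wells as the median of three biological replicates.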

P. vulgatus WT = assay: as above
Summary of the method: as §2

[3] = test system: S. enterica typhimurium WT; assay: as above
Summary of the method: as §2

[4] = test system: S. enterica typhimurium tolC KO; assay: as above
Summary of the method: as §2
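Throughout, for growth AUC normalised to DMSO control (median): active when median AUC fell below 0.1.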

| SMILES | growth AUC normalised to DMSO control [1] | growth AUC normalised to DMSO control (Shigella flexneri) | growth AUC normalised to DMSO control (Vibrio cholerae) | growth AUC normalised to DMSO control [2] | growth AUC normalised to DMSO control (P. vulgatus RND KO) | growth AUC normalised to DMSO control (P. vulgatus WT) | growth AUC normalised to DMSO control [3] | growth AUC normalised to DMSO control [4] |
| --- | --- | --- | --- | --- | --- | --- | --- | --- |
| Cc1cc(-n2c(=O)[nH]c(=O)n(C)c2=O)ccc1Oc1ccc(SC(F)(F)F)cc1 [Toltrazuril] | 1.01 | 0.995 | 1 | 1.01 |  |  |  |  |
| O=C(c1ccc(OCCN2CCCCC2)cc1)c1c(-c2ccc(O)cc2)sc2cc(O)ccc12 [Raloxifene hydrochloride] | 1.01 | 0.992 | 0.988 | 0.981 | 1.06 | 1.01 | 1.02 | 1.01 |
| Nc1ncnc2c1ncn2[C@@H]1O[C@H](CO)[C@@H](O)[C@@H]1O [Vidarabine] | 0.988 | 0.984 | 0.975 | 0.829 | 0.971 | 0.977 | 0.99 | 0.995 |
| COC(=O)C1=C(C)NC(C)=C(C(=O)OCC(C)C)C1c1ccccc1[N+](=O)[O-] (stereo unspecified) [Nisoldipine] | 1.01 | 1 | 1.01 | 0.991 | 0.945 | 0.981 | 1.01 | 0.95 |
| CCCOc1ccccc1-c1nc2[nH]nnc2c(=O)[nH]1 [Zaprinast] | 0.998 | 0.977 | 0.985 | 0.989 | 1 | 1.02 | 1 | 1 |
| CCS(=O)(=O)CCn1c([N+](=O)[O-])cnc1C [Tinidazole] | 1.01 | 0.99 | 1 | 0.971 | 0.0183 (active) | 0.0185 (active) | 1 | 0.995 |
| CCOC(=O)/C=C(C)/C=C/C=C(C)/C=C/c1c(C)cc(OC)c(C)c1C [Etretinate] | 1.01 | 1.03 | 0.998 | 1 | 1.03 | 1.06 | 1 | 0.991 |
| NC[C@@H]1O[C@H](O[C@H]2[C@@H](O)[C@H](O[C@@H]3[C@@H](O)[C@H](N)C[C@H](N)[C@H]3O[C@H]3O[C@H](CN)[C@@H](O)[C@H](O)[C@H]3N)O[C@@H]2CO)[C@H](N)[C@@H](O)[C@@H]1O [Neomycin sulfate] | 1.01 | 1.04 | 1.05 | 1 | 1.02 | 1.01 | 0.999 | 1.03 |
| Nc1nc(NC2CC2)c2ncn([C@H]3C=C[C@@H](CO)C3)c2n1 [Abacavir sulfate] | 1.01 | 0.989 | 0.989 | 0.971 | 0.989 | 1.01 | 1.01 | 1 |
| CC(C)NCC(O)c1ccc2ccccc2c1 (stereo unspecified) [Pronethalol hydrochloride] | 0.991 | 1 | 0.999 | 0.982 | 1 | 1.01 | 0.994 | 0.989 |
| C[n+]1ccccc1/C=N/O [Pralidoxime chloride] | 0.998 | 1.01 | 0.971 | 1.01 | 1.01 | 1 | 1.01 | 1 |
| CCC(Cc1c(I)cc(I)c(N)c1I)C(=O)O (stereo unspecified) [Iopanoic acid] | 1.01 | 1.01 | 1.01 | 0.989 | 0.999 | 1 | 1.01 | 0.987 |
| NCCc1ccc(O)c(O)c1 [Dopamine hydrochloride] | 1.02 | 1.05 | 0.989 | 1.01 | 1.03 | 1.02 | 1 | 0.99 |
| O=C(O)CCc1nc(-c2ccccc2)c(-c2ccccc2)o1 [Oxaprozin] | 1.02 | 1.02 | 1.01 | 0.994 | 1 | 1.05 | 1 | 1 |
| CC(C[N+](C)(C)C)OC(N)=O (stereo unspecified) [Bethanechol chloride] | 1 | 1.01 | 1.02 | 0.986 | 0.982 | 0.997 | 1 | 0.993 |
